# According to PubChem BioAssay (NCI):
# This is part of a sample that, as a whole, favours compounds with a hit. Of some 83,000 tested, about 20% had one in any assay.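 How to read the values: 0–100, growth inhibition (40 = 60% inhibited); 0, no net growth; -100 to 0, cell death (-40 = 40% of starting cells died; -100 = all dead).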 A number with no mark means an inactive call. The source made the active and inactive calls. Rule for the calls: active = growth percent below 10; inactive = the rest.
# How the values were obtained:
# Assay in all cases: NCI-60 one-dose screen, 48 h (100 = growth as untreated, 0 = no growth, -100 = all killed)
# HCT-15 colon = system: HCT-15 colon
# HT29 colon = system: HT29 colon
# SNB-75 CNS = system: SNB-75 CNS
# U251 CNS = conditions: 10 µM unless noted
# PC-3 prostate = system: PC-3 prostate
# SK-MEL-5 melanoma = system: SK-MEL-5 melanoma
# LOX IMVI melanoma = conditions: 10 µM unless noted
# EKVX NSCLC = conditions: 10 µM unless noted
# SN12C renal = system: SN12C renal
# UO-31 renal = system: UO-31 renal
# TK-10 renal = system: TK-10 renal
# ACHN renal = system: ACHN renal
# CAKI-1 renal = system: CAKI-1 renal
# CCRF-CEM leukemia = conditions: 10 µM unless noted
# MOLT-4 leukemia = system: MOLT-4 leukemia
# SNB-19 CNS = conditions: 10 µM unless noted
# UACC-62 melanoma = conditions: 10 µM unless noted
# SK-MEL-28 melanoma = conditions: 10 µM unless noted
# SK-MEL-2 melanoma = conditions: 10 µM unless noted
# A498 renal = conditions: 10 µM unless noted
structure (smiles),measurement,setting,value
COc1ccc(-c2cscc2N)cc1,growth,HCT-15 colon; 10 µM,63.1%
same,growth,HCT-15 colon; 100 µM,63.9%
same,growth,HT29 colon; 10 µM,97.7%
same,growth,HT29 colon; 100 µM,52%
same,growth,SNB-75 CNS; 10 µM,88.8%
same,growth,SNB-75 CNS; 100 µM,51.9%
same,growth,U251 CNS,38.5% [100 µM]
same,growth,PC-3 prostate; 10 µM,98.4%
same,growth,PC-3 prostate; 100 µM,41.4%
same,growth,SK-MEL-5 melanoma; 10 µM,48.8%
same,growth,SK-MEL-5 melanoma; 100 µM,33.1%
same,growth,LOX IMVI melanoma,45.7%
same,growth,EKVX NSCLC,51.4% [100 µM]
same,growth,SN12C renal; 10 µM,71.2%
same,growth,SN12C renal; 100 µM,55.1%
same,growth,UO-31 renal; 10 µM,78%
same,growth,UO-31 renal; 100 µM,27%
same,growth,TK-10 renal; 10 µM,101%
same,growth,TK-10 renal; 100 µM,74.4%
same,growth,ACHN renal; 10 µM,54.7%
same,growth,ACHN renal; 100 µM,40.7%
same,growth,CAKI-1 renal; 10 µM,70.9%
same,growth,CAKI-1 renal; 100 µM,29.2%
same,growth,CCRF-CEM leukemia,31.3% [100 µM]
same,growth,MOLT-4 leukemia; 10 µM,66.4%
same,growth,MOLT-4 leukemia; 100 µM,38.6%
N#CSCc1c(Cl)cccc1Cl,growth,HCT-15 colon; 10 µM unless noted,14.6%
same,growth,HT29 colon; 10 µM unless noted,12%
same,growth,SNB-75 CNS; 10 µM unless noted,96.4%
same,growth,SNB-19 CNS,90.2%
same,growth,U251 CNS,91.8%
same,growth,PC-3 prostate; 10 µM unless noted,76.2%
same,growth,SK-MEL-5 melanoma; 10 µM unless noted,87.5%
same,growth,UACC-62 melanoma,88.5%
same,growth,LOX IMVI melanoma,49.9%
same,growth,SK-MEL-28 melanoma,56.2%
same,growth,SK-MEL-2 melanoma,102%
same,growth,EKVX NSCLC,103%
same,growth,SN12C renal; 10 µM unless noted,93.3%
same,growth,UO-31 renal; 10 µM unless noted,40.2%
same,growth,TK-10 renal; 10 µM unless noted,101%
same,growth,ACHN renal; 10 µM unless noted,49.9%
same,growth,CAKI-1 renal; 10 µM unless noted,47.7%
same,growth,A498 renal,85.1%
same,growth,CCRF-CEM leukemia,44.1%
same,growth,MOLT-4 leukemia; 10 µM unless noted,90.9%
c1ccc2c(c1)Nc1cc3ccccc3cc1N2,growth,HCT-15 colon; 10 µM unless noted,17.5%
same,growth,HT29 colon; 10 µM unless noted,14.7%
same,growth,SNB-75 CNS; 10 µM unless noted,32.6%
same,growth,SNB-19 CNS,57.1%
same,growth,U251 CNS,43%
same,growth,PC-3 prostate; 10 µM unless noted,24.9%
same,growth,SK-MEL-5 melanoma; 10 µM unless noted,-75.7% (active)
same,growth,UACC-62 melanoma,52.9%
same,growth,LOX IMVI melanoma,11.3%
same,growth,SK-MEL-28 melanoma,83.3%
same,growth,SK-MEL-2 melanoma,84%
same,growth,EKVX NSCLC,56.4%
same,growth,SN12C renal; 10 µM unless noted,54.6%
same,growth,UO-31 renal; 10 µM unless noted,17.6%
same,growth,TK-10 renal; 10 µM unless noted,93.3%
same,growth,ACHN renal; 10 µM unless noted,27%
same,growth,CAKI-1 renal; 10 µM unless noted,38%
same,growth,A498 renal,81.9%
same,growth,CCRF-CEM leukemia,26.5%
same,growth,MOLT-4 leukemia; 10 µM unless noted,20.9%
